59 compounds from PubChem BioAssay AID504848 (National Center for Advancing Translational Sciences (NCATS), 2011) can be followed below.

Values joined by “and” are separate entries in the source; they are usually repeats but may differ in a detail not shown here. Equal values may be shown once. Screen size: about 2,300 compounds; about 1,400 (61%) were called active. About 29% were inconclusive and are not listed. So high a share suggests a set chosen from earlier hits. The list shows a part of the results. Values without a mark were called inactive. Calls follow the shape of the dose curve; as a rule, active = well fitted inhibition curve with a large enough effect; inconclusive = small, poorly fitted or top-dose-only effect, or effect the other way; inactive = no such curve, though single readings can be large or run the other way.
% is scaled to controls: 0 for no effect and ±100 for the full control effect; potency is read from the fitted curve at half-maximal effect.

The nature of this assay: Confirmation screen for delayed death inhibitors of the malarial parasite plastid, 96 hour incubation. Also: nearly all actives have a fitted effect of over 60% in size. The settings on record: P. falciparum luciferase growth in erythrocytes; series mostly up to 28.7 µM; activity change, negative = inhibition: at the top concentration. The source says: The goal of this screen is to discover new antimalarial compounds that act by inhibiting the development of the apicoplast in the malarial parasite Plasmodium falciparum. The biochemical processes that make this organelle essential for erythrocytic stage parasites are not well understood. However, antibiotics, such as azithromycin and tetracycline, which target the apicoplast translational machinery, have a potent antimalarial effect. […] We have developed a cell-based assay that measures parasite growth based on the expression of an integrated copy of a firefly luciferase reporter. To detect small molecules that cause this "delayed death phenotype, erythrocytes infected with the luciferase-expressing parasites were incubated with compounds for either one or two generations, corresponding to 48 and 96 hours, respectively. Compounds that inhibit parasite growth in the second generation, but not the first, should be enriched in antimalarials that target the apicoplast. Growth inhibition is detected by a decrease in luciferase activity. MLPCN Grant: R21 NS059500 Assay Provider: David Fidock and Eric Ekland, Columbia University Keywords: NIH Roadmap, MLPCN, MLI, MLSMR, qHTS, NCGC, qHTS, malaria, luciferase, viability
Four microliters of culture medium (RPMI 1640 with 0.5% w/v Albumax (GIBCO), 24 mM sodium bicarbonate and 10 ug/mL gentamycin) were dispensed by a Multi-drop Combi into white solid 1536-well plates (Grenier) and 23 nL compound was added by a pin tool. Four microliters of infected erythrocytes (2% hematocrit, 0.1% parasitemia final concentration) in culture medium were dispensed and the plates incubated for 96 hours at 37 C in 5% CO2. Two microliters of luciferase detection reagent was added and luminescence was detected by a ViewLux (PerkinElmer) reader
`C[C@@H]1CC2(CCCC[N+]2(C)C)C[C@H]1C`: the Potency was 14.1 µM (active).
Turning to `O=C(NC1CC2CCCC(C1)N2)c1ccccc1` (centres undefined), the Potency was 5.01 µM (active).
Consider `CC(C)c1ccc(N2C(=O)NC(=O)/C(=C\C=C\c3ccco3)C2=O)cc1`, for which the “activity change, negative = inhibition” value was -9.71%.
`C[C@@H]1O[C@@H](O[C@H]2C[C@@H](O)[C@]3(CO)[C@@H]4C(CC[C@]3(O)C2)[C@@]2(O)CC[C@H](C3COC(=O)C3)[C@@]2(C)C[C@H]4O)[C@H](O)[C@H](O)[C@H]1O` (some centres undefined): the “activity change, negative = inhibition” value was -24%.
In the case of `COc1cccc(-n2c(CN3CCN(C)CC3)nc3ccc([N+](=O)[O-])cc3c2=O)c1`, the Potency was 15.8 µM (active).
On to `C=C1C(=O)O[C@@H]2C[C@@H](C)[C@@H]3C=CC(=O)[C@@]3(C)[C@@H](O)[C@H]12`, for which the Potency is 2 µM (active).
In the case of `CC12CC[C@H]3[C@@H](CCC4(O)C[C@H](O)CCC34/C=N/NC(=O)c3ccccc3F)C1(O)CCC2C1=CC(=O)OC1` (some centres undefined), the “activity change, negative = inhibition” value was -94.9%.
For `C[C@@H]1CC[C@H]2[C@@H](C)C(=O)O[C@@H]3O[C@@]4(C)CC[C@@H]1[C@]32OO4`, the Potency was 0.0398 µM (active).
With `O=C(CCl)Nc1nccs1`, the Potency was 6.31 µM (active).
As for `CCN(CC)Cc1cc(Nc2ccnc3cc(Cl)ccc23)ccc1O`, the Potency was 89.1 nM (active) and 22.4 nM (active).
For the compound `CCn1c(=O)oc2cc(NC(=O)CCl)ccc21`, the Potency is 2 µM (active).
As to `C[C@@H]1C[C@@H]2O[C@H]2/C=C\C=C\C(=O)Cc2c(Cl)c(O)cc(O)c2C(=O)O1`, the Potency was 7.08 µM (active).
Regarding `COc1ccc(-c2cc(-c3ccccc3)[n+](C)c(-c3ccccc3)c2)cc1`, the Potency was 2 µM (active).
Regarding `C=C1C(O)[C@@H]2O[C@]3(CC[C@H](/C=C/C(C)[C@@H]4CC(C)=CC5(O[C@H](C[C@@](C)(O)C(=O)O)CCC5O)O4)O3)CC[C@H]2O[C@@H]1C(O)CC(C)[C@H]1OC2(CCCCO2)CCC1C` (some centres undefined), the Potency was 0.0631 µM (active).
The same measure, in the same setting: in the case of `C[C@@H]1CC[C@H]2[C@@H](C)C(=O)O[C@@H]3OC4(C)CC[C@@H]1C32OO4` (some centres undefined) it was 0.0398 µM (active); in that of `C=C1C(=O)O[C@@H]2C[C@@H](C)[C@@H]3C=CC(=O)[C@@]3(C)[C@@H](OC(=O)CC(=O)O[C@H]3[C@@H]4C(=C)C(=O)O[C@@H]4C[C@@H](C)[C@@H]4C=CC(=O)[C@]43C)[C@H]12`, 0.0282 µM (active).
For the compound `CC(C)CCOP(N)(=O)Oc1ccccc1` (centres undefined), the Potency is 3.98 µM (active).
Same read-out and setting: with `O=C(/C=C/c1cccs1)c1cc(Cl)ccc1OC(=O)N1CCOCC1` the figure was 11.2 µM (active); with `C[n+]1c2cc(N)ccc2cc2ccc(N)cc21`, 0.562 µM (active).
`O=c1oc2ccccc2c(O)c1[C@H]1c2ccc(O)cc2Oc2c1c(=O)oc1ccccc21`: the “activity change, negative = inhibition” value was 18%.
Take `O=C(CN1CC=C(c2ccccc2)CC1)NC(=O)NCc1ccccc1`: the “activity change, negative = inhibition” value was -23%.
On to `CN1C2CCC1/C(=C/c1ccccn1)C(=O)/C2=C\c1ccccn1`, for which the Potency was 0.158 µM (active).
As for `CC[C@H]1CN2CCc3cc(OC)c(OC)cc3[C@H]2C[C@@H]1C[C@@H]1NCCc2cc(OC)c(OC)cc21`, the Potency is 0.501 µM (active).
Turning to `CC[C@H]1CN2CCc3cc(OC)c(OC)cc3[C@@H]2C[C@@H]1C[C@H]1NCCc2cc(OC)c(OC)cc21`, the Potency was 0.224 µM (active).
Same read-out and setting: in the case of `CC(C)c1oc(=O)cc2c1[C@@H](O)[C@H]1OC(=O)[C@@]3(C)CC[C@@H](O)[C@@]2(C)C13` (some centres undefined) it was 7.94 µM (active); in that of `Oc1ccc(-[n+]2c(-c3ccccc3)cc(-c3ccccc3)cc2-c2ccccc2)cc1`, 0.0794 µM (active).
`CN1C[C@H](C(=O)N[C@]2(C)O[C@@]3(O)[C@@H]4CCCN4C(=O)[C@H](Cc4ccccc4)N3C2=O)C[C@@H]2c3cccc4[nH]cc(c34)C[C@H]21`: the Potency was 2.24 µM (active).
As to `COC(=O)C1=C(c2ccccc2OCc2ccccc2)C[C@@H]2CC[C@H]1N2C(=O)NCCOc1ccc(OC)cc1`, the Potency was 12.6 µM (active).
`C[C@H]1C[C@@H](C)C(=O)[C@@H]([C@H](O)CC2CC(=O)NC(=O)C2)C1`: the Potency is 0.0316 µM (active).
Take `CCCNS(=O)(=O)c1ccc(OCC(=O)N2CCN(Cc3ccc4c(c3)OCO4)CC2)c(C)c1`: the Potency was 11.2 µM (active).
Consider `Cc1ccc(-c2nc(NC(=O)c3ccc(S(=O)(=O)N(CCC#N)CCC#N)cc3)sc2-c2ccccc2)cc1`, for which the Potency was 11.2 µM (active).
The same measure, in the same setting: with `COc1ccc(Cn2c(N)c(C(=O)NCc3ccco3)c3nc4ccccc4nc32)cc1` the figure was 3.98 µM (active); with `Cc1cc2ccccn2c1C(C[N+](=O)[O-])c1c(F)cccc1Cl` (centres undefined), 12.6 µM (active); with `CCC(C(=O)N1CCC2(CC1)OCCO2)n1c2ccccc2c2nc(=O)cc(C)n21` (centres undefined), 11.2 µM (active).
For `O=[N+]([O-])c1cccc2c([As](=O)(O)O)cccc12`, the Potency was 1.12 µM (active).
As to `CN1CCc2cc3c(c4c2C1Cc1ccccc1-4)OCO3` (centres undefined), the Potency was 0.562 µM (active).
Same read-out and setting: in the case of `CCOc1cc2c(cc1OCC)-n1cccc1C(c1ccccc1F)NC2` (centres undefined) it was 5.01 µM (active); in that of `COc1ccc(-n2c(C)cc(C(=O)C[N+]34CCN(CC3)CC4)c2C)cc1`, 12.6 µM (active).
As to `CC(=O)N1CC(=O)Nc2ccc(Cl)cc2C1c1ccccc1` (centres undefined), the “activity change, negative = inhibition” value was -21.6%.
As for `Cn1c(=O)oc2cc(NC(=O)CCl)ccc21`, the Potency is 0.794 µM (active).
For the compound `C=C[C@H]1CN2CC[C@H]1C[C@@H]2[C@@H](O)c1ccnc2ccccc12`, the Potency was 0.199 µM (active).
For `CC1=CC2/C=C(\C)CCC(O)C(O)/C=C/C(=O)C23C(=O)NC(CC(C)C)C3C1C` (centres undefined), the Potency is 12.6 µM (active).
`Cc1ccc(N2C(=O)NC(=O)/C(=C\C=C\c3ccco3)C2=O)cc1`: the “activity change, negative = inhibition” value is -0.857%.
Take `C=CCn1c(O)c(N=Nc2c(C)n(C)n(-c3ccccc3)c2=O)c(=O)[nH]c1=S`: the Potency is 6.31 µM (active).
As to `Fc1ccc(C[n+]2c(-c3ccccc3)cc(-c3ccccc3)cc2-c2ccccc2)cc1`, the Potency was 2 µM (active).
As for `C[C@@H]1C[C@@H]([C@H](O)CC2CC(=O)NC(=O)C2)C(=O)[C@@H](C)C1`, the Potency is 0.794 µM (active).
Consider `Cc1ccc(C(C)C)c(OCC(=O)N2CCN(Cc3nc4cc([N+](=O)[O-])ccc4n3C)CC2)c1`, for which the “activity change, negative = inhibition” value is -11.1%.
Consider `COC(=O)c1nc(-c2ccc3c(n2)C(=O)C(N)=C(OC)C3=O)c(N)c(-c2ccc(OC)c(OC)c2O)c1C`, for which the Potency is 0.251 µM (active).
As for `CCOP(=O)(OCC)C(O)c1ccc(OC)cc1OC` (centres undefined), the “activity change, negative = inhibition” value is 9.71%.
On the same count and under the same terms, with `COc1cc(C(=O)N/N=C/C23CC[C@@H](O)CC2(O)CC[C@@H]2[C@@H]3CCC3(C)C(C4=CC(=O)OC4)CCC23O)ccc1O` (some centres undefined) the figure was -32%.
`CC[C@H]1CN2CCc3cc(OC)c(OC)cc3C2C[C@@H]1C[C@H]1NCCc2cc(OC)c(OC)cc21` (some centres undefined): the Potency was 0.0501 µM (active).
Take `C[n+]1c(-c2ccccc2)cc(-c2ccc(Cl)cc2)cc1-c1ccccc1`: the Potency was 0.891 µM (active).
Still for that read-out and setting: with `CN(C)c1ccc(C(=O)N/N=C/C23CC[C@@H](O)CC2(O)CC[C@@H]2[C@@H]3CCC3(C)C(C4=CC(=O)OC4)CCC23O)cc1` (some centres undefined) the figure was 12.6 µM (active); with `CC(C)(C)C(=O)C(Oc1ccc(Cl)cc1)n1ccnc1` (centres undefined), 14.1 µM (active).
On to `CC[n+]1c(-c2ccccc2)c2cc(N)ccc2c2ccc(N)cc21`, for which the Potency is 0.0282 µM (active).
On to `O=C1/C(=C/c2ccccc2)C[C@@]2(O)[C@H]3Cc4ccc(O)c5c4[C@@]2(CCN3CC2CC2)C1O5` (some centres undefined), for which the Potency was 5.01 µM (active).
Regarding `Cn1c(O)c(C=NC2C(=O)C3(C)CCC2C3(C)C)c(=O)n(C)c1=O` (centres undefined), the “activity change, negative = inhibition” value is 9.58%.
Turning to `C/C1=C\[C@@H](C)C/C=C/[C@H]2[C@@H]3O[C@]3(C)[C@@H](C)[C@H]3[C@H](Cc4c[nH]c5ccccc45)NC(=O)[C@]32C(=O)/C=C/C(=O)[C@@H]1O`, the Potency was 0.891 µM (active).
With `O=C1NC(=O)N(c2ccccc2)C(=O)/C1=C/C=C/c1ccco1`, the “activity change, negative = inhibition” value was -22.6%.
